Records with an inconclusive call do not appear. Entries that show only a call come without a potency. Calls of active or inactive are those of the source. Unless noted, calls come from the whole dose curve.
molecular target: D(2) dopamine receptor (Homo sapiens) (UniProt P14416); assay: Dopamine D2 receptor (DRD2) small molecule agonists, cell-based qHTS assay (AID 1963594); conditions: HEK293-DRD2 cAMP HTRF, agonist mode, 30 min; series mostly up to 92.4 µM; note: nearly all actives have a fitted effect of over 35% in size
Sequence (P14416 whole entry, looked up): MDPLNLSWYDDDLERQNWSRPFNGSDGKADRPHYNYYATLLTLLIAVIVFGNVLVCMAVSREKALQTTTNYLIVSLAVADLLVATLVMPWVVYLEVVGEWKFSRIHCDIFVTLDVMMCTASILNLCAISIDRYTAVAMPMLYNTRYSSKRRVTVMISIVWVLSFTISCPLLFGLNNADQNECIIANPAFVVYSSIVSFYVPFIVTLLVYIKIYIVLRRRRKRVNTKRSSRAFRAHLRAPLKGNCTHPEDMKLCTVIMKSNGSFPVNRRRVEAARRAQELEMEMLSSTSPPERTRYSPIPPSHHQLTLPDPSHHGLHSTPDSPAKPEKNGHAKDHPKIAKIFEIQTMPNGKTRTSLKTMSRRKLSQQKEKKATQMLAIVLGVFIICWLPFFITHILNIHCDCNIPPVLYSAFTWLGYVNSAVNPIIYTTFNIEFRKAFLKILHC
Method in brief: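 HEK293 cells stably expressing human DRD2, pre-treated with PDE inhibitor Ro20-1724 (0.1 mM final) and compound 10 min at room temperature, then stimulated with NKH477 (200nM […]) for 30 min. cAMP read by HTRF (665/620 nm).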

Row | Structure (SMILES) | Potency
1 | CC(C)c1ccc(OP(=O)(Oc2ccc(C(C)C)cc2)Oc2ccc(C(C)C)cc2)cc1 | inactive
2 | Clc1cccc(Cl)c1 | inactive
3 | ClC(Cl)c1ccccc1 | inactive
4 | O=P(OCC(Br)CBr)(OCC(Br)CBr)OCC(Br)CBr (configuration not stated) | inactive
5 | Clc1cccc(C(Cl)(Cl)Cl)n1 | inactive
6 | COP(=O)(NC(C)=O)SC (configuration not stated) | inactive
7 | CC(C)N1C(=O)c2ccccc2NS1(=O)=O | inactive
8 | CCCCn1cc[n+](C)c1 | inactive
9 | COP(=O)(OC)OC | inactive
10 | CCOP(=S)(OCC)Oc1nc(Cl)c(Cl)cc1Cl | inactive
11 | CCN(CC)C(=O)/C(Cl)=C(\C)OP(=O)(OC)OC | inactive
12 | CCCCCCCCCCCCCCCl | inactive
13 | O=C(NC(=O)c1ccccc1Cl)Nc1ccc(OC(F)(F)F)cc1 | inactive
14 | c1ccc(C2CO2)cc1 (configuration not stated) | inactive
15 | ClCCOCCCl | inactive
16 | Oc1cccc2cccnc12 | inactive
17 | CN=C=O | inactive
18 | CC(O)CCO (configuration not stated) | inactive
19 | CCCCON=O | inactive

Row | Structure (SMILES) | Potency
20 | CCOP(=S)(OCC)Oc1ccc([N+](=O)[O-])cc1 | inactive
21 | C=CC(Cl)CCl (configuration not stated) | inactive
22 | CN(CCCC(=O)c1cccnc1)N=O | inactive
23 | Nc1ccc(Cl)cc1N | inactive
24 | Cc1ccc(N)c(C)c1 | inactive
25 | C[C@H]1O[C@H](OC2[C@@H](O)[C@@H](O)C(O)[C@H](O)[C@H]2O)[C@@H](N)C[C@@H]1N=C(N)C(=O)O (some centres not stated) | inactive
26 | CCC(C)c1ccc(O)cc1 (configuration not stated) | inactive
27 | CCCCC(CC)C(=O)Cl (configuration not stated) | inactive
28 | O=C(CCl)c1ccc(Cl)cc1Cl | inactive
29 | O=c1[nH]c2ccccc2n1C1CCN(CCCC(c2ccc(F)cc2)c2ccc(F)cc2)CC1 | inactive
30 | O=P(Oc1ccccc1)(Oc1ccccc1)Oc1ccccc1 | inactive
31 | CCCCCCCCCCCCn1cc[n+](C)c1 | inactive
32 | Nc1cccc2ccccc12 | inactive
33 | Cc1[nH]c(=O)n(C(C)(C)C)c(=O)c1Cl | inactive
34 | CCCCCC[n+]1ccccc1 | inactive
35 | NN=C(N)N | inactive
36 | O=c1[nH]c2ccccc2c(=O)o1 | inactive
37 | CC(C)CCCCCCOC(=O)c1ccccc1C(=O)OCCCCCCC(C)C | inactive

molecular target: D(2) dopamine receptor (Homo sapiens) (UniProt P14416); assay: Dopamine D2 receptor (DRD2) small molecule antagonists, cell-based qHTS assay (AID 1963595; active = well fitted inhibition curve with a large enough effect in the signal ratio in the repeat runs, with a control signal flat; the % refers to the signal ratio); conditions: HEK293-DRD2 cAMP HTRF antagonist mode; series mostly up to 92.4 µM
Method in brief: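 Antagonist mode in DRD2-HEK293 cells: after compound addition with 0.1 mM Ro20-1724, cells received quinpirole (12 nM) and NKH477 (200 nM) for 30 min at room temperature; HTRF cAMP read after 1 h detection.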

Row | Structure (SMILES) | Potency
38 | CC(C)c1ccc(OP(=O)(Oc2ccc(C(C)C)cc2)Oc2ccc(C(C)C)cc2)cc1 | inactive
39 | Clc1cccc(Cl)c1 | inactive
40 | ClC(Cl)c1ccccc1 | inactive
41 | O=P(OCC(Br)CBr)(OCC(Br)CBr)OCC(Br)CBr (configuration not stated) | inactive
42 | Clc1cccc(C(Cl)(Cl)Cl)n1 | inactive
43 | COP(=O)(NC(C)=O)SC (configuration not stated) | inactive
44 | CC(C)N1C(=O)c2ccccc2NS1(=O)=O | inactive
45 | CCCCn1cc[n+](C)c1 | inactive
46 | COP(=O)(OC)OC | inactive
47 | CCOP(=S)(OCC)Oc1nc(Cl)c(Cl)cc1Cl | inactive
48 | CCN(CC)C(=O)/C(Cl)=C(\C)OP(=O)(OC)OC | inactive
49 | CCCCCCCCCCCCCCCl | inactive
50 | c1ccc(C2CO2)cc1 (configuration not stated) | inactive
51 | ClCCOCCCl | inactive
52 | Oc1cccc2cccnc12 | inactive
53 | CN=C=O | inactive
54 | CC(O)CCO (configuration not stated) | inactive
55 | CCCCON=O | inactive

Row | Structure (SMILES) | Potency
56 | CCOP(=S)(OCC)Oc1ccc([N+](=O)[O-])cc1 | inactive
57 | C=CC(Cl)CCl (configuration not stated) | inactive
58 | CN(CCCC(=O)c1cccnc1)N=O | inactive
59 | Nc1ccc(Cl)cc1N | inactive
60 | Cc1ccc(N)c(C)c1 | inactive
61 | N#CCCCCC#N | inactive
62 | C[C@H]1O[C@H](OC2[C@@H](O)[C@@H](O)C(O)[C@H](O)[C@H]2O)[C@@H](N)C[C@@H]1N=C(N)C(=O)O (some centres not stated) | inactive
63 | CCC(C)c1ccc(O)cc1 (configuration not stated) | inactive
64 | CCCCC(CC)C(=O)Cl (configuration not stated) | inactive
65 | O=C(CCl)c1ccc(Cl)cc1Cl | inactive
66 | O=P(Oc1ccccc1)(Oc1ccccc1)Oc1ccccc1 | inactive
67 | CCCCCCCCCCCCn1cc[n+](C)c1 | inactive
68 | Nc1cccc2ccccc12 | inactive
69 | Cc1[nH]c(=O)n(C(C)(C)C)c(=O)c1Cl | inactive
70 | CCCCCC[n+]1ccccc1 | inactive
71 | NN=C(N)N | inactive
72 | O=c1[nH]c2ccccc2c(=O)o1 | inactive

— PubChem BioAssay (Tox21)
